# In PubChem BioAssay (EPA / NIEHS):
# Active and inactive are the calls of the source. How the source made its calls: active means hit-call score of the fitted dose curve at least 0.9, where 1 is the maximum; inactive means score below 0.9.
# Columns and labels:
# [1] = ATG_PBREM_CIS: Attagene CIS-FACTORIAL HepG2 Assay for human Phenobarbital-responsive Enhancer Module (PBREM) (AID 2282955); conditions: HepG2 PBREM cis-reporter, Attagene multiplexed transcription; actives raise or lower the signal
# Method in brief: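 Fluorescence of labelled reporter cDNA fragments, resolved by capillary electrophoresis, gives mRNA induction in transfected HepG2 cells treated for 24 h; DMSO serves as negative control and baseline.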
# [2] = ATG_PXRE_CIS: Attagene CIS-FACTORIAL HepG2 Assay for human Pregnane X Receptor Element (PXRE) (AID 2282957); conditions: HepG2 Attagene CIS-FACTORIAL PXRE reporter, mRNA; actives raise or lower the signal
# Method in brief: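 Transfect HepG2 with MRTUs (cis promoter elements); dose chemical, incubate 24 h; isolate RNA, RT with oligo(dT), PCR, 6-FAM label, HpaI cut, CE. Gain/loss fit vs DMSO.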
# [3] = ATG_RORE_CIS: Attagene CIS-FACTORIAL HepG2 Assay for human RAR-related Orphan Receptor Element (RORE) (AID 2282959); conditions: HepG2 Attagene cis-factorial RORE reporter, mRNA; actives raise or lower the signal
# Method in brief: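 Cells were HepG2 carrying transfected cis-regulated reporter constructs, dosed for 24 hours. Total RNA was reverse-transcribed and reporter cDNA amplified, fluorescently labeled and sized by capillary electrophoresis. Activity was fitted bidirectionally relative to DMSO.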
# [4] = ATG_Sox_CIS: Attagene CIS-FACTORIAL HepG2 Assay for human SRY-box transcription factor (SOX) (AID 2282960); conditions: HepG2 Attagene cis-factorial SOX reporter, mRNA; actives raise or lower the signal
# Method in brief: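 Transient MRTU transfection of HepG2; 24 h compound incubation; TriZol RNA, oligo(dT) RT, PCR, 6-FAM primer extension, HpaI cut, CE. Bidirectional fit, DMSO = baseline.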
# [5] = molecular target: Transcription factor Sp1 (Homo sapiens) (UniProt P08047); assay: ATG_Sp1_CIS: Attagene CIS-FACTORIAL HepG2 Assay for human Specificity Protein 1 (Sp1) (AID 2282961); conditions: HepG2 Sp1 cis-reporter transcription, actives raise or lower the signal
# Chain of Transcription factor Sp1 (Homo sapiens) (P08047 whole entry, looked up): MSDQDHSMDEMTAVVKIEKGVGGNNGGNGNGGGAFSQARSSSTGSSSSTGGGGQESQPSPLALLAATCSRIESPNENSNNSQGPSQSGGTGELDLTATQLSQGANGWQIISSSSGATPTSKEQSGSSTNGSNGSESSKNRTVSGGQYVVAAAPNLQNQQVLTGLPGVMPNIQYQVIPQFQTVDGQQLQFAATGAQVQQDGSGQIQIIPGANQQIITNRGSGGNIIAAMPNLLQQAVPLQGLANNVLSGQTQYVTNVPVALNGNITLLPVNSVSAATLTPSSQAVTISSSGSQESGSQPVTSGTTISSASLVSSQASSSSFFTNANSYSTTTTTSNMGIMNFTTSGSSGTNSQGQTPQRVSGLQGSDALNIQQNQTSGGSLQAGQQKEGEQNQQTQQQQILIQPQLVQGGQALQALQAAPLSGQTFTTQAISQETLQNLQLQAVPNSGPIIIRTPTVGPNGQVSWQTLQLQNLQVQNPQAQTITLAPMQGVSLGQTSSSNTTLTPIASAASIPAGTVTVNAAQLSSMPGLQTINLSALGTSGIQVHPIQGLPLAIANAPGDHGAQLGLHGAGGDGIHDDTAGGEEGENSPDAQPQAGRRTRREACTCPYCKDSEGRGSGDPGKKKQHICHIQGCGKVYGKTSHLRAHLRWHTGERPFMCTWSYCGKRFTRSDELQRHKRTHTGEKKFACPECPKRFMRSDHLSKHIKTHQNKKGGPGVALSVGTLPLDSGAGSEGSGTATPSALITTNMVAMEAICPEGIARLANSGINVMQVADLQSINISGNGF
# Method in brief: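 Endogenous Sp1 activity was gauged in human liver HepG2 cells bearing transfected reporter units under a cis-regulating promoter. After 24 h dosing, reporter mRNA was quantified by RT-PCR with capillary electrophoresis, and activity fitted bidirectionally versus DMSO.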
# [6] = molecular target: Signal transducer and activator of transcription 3 (Homo sapiens) (UniProt P40763); assay: ATG_STAT3_CIS: Attagene CIS-FACTORIAL HepG2 Assay for human Signal Transducer and Activator of Transcription 3 (STAT3) (AID 2282963); conditions: HepG2, Attagene cis-factorial STAT3 reporter transcription; actives raise or lower the signal
# Chain of Signal transducer and activator of transcription 3 (Homo sapiens) (P40763 whole entry, looked up): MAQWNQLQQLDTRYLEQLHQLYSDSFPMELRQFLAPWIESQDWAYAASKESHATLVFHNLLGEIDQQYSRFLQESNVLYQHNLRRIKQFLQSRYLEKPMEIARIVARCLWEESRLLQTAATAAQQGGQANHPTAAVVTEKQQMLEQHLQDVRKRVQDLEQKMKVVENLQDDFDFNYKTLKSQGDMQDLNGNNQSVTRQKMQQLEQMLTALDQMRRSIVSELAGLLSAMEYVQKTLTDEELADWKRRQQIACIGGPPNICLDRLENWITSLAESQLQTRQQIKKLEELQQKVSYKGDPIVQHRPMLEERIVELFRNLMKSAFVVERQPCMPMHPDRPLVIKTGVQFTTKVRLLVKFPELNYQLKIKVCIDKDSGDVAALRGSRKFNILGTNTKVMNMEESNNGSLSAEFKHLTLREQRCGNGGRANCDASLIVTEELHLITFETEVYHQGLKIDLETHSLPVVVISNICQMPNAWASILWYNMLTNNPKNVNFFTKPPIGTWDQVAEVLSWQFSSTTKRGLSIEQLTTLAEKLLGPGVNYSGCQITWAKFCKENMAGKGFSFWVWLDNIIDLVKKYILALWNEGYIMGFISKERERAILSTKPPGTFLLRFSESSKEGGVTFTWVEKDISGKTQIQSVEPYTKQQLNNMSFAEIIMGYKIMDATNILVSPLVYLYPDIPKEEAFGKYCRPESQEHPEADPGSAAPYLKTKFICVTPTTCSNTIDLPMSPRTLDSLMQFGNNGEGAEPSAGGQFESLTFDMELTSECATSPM
# Method in brief: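 HepG2 cells transiently transfected with cis-element-driven multiple reporter transcription units; after 24 h chemical exposure, reporter mRNA measured by RT-PCR, 6-FAM primer-extension labelling, HpaI digestion and capillary electrophoresis. Bidirectional fitting versus DMSO baseline.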
# [7] = ATG_TA_CIS: Attagene CIS-FACTORIAL HepG2 Assay for human TA Basal Promoter (AID 2282964); conditions: HepG2 Attagene CIS-factorial TA basal promoter reporter; actives raise or lower the signal
# Method in brief: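 Background-control readout: TA basal promoter reporter mRNA, fitted in both directions relative to DMSO. Measured by RT-PCR and capillary electrophoresis 24 hours after treating HepG2 human liver cells transiently carrying multiplexed cis-regulated reporter constructs.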
# [8] = molecular target: Paired box protein Pax-6 (Homo sapiens) (UniProt P26367); assay: ATG_Pax6_CIS: Attagene CIS-FACTORIAL HepG2 Assay for human Paired Box 6 (PAX6) (AID 2282956); conditions: HepG2 CIS-FACTORIAL PAX6 reporter transcription, RNA readout; actives raise or lower the signal
# Chain of Paired box protein Pax-6 (Homo sapiens) (P26367 whole entry, looked up): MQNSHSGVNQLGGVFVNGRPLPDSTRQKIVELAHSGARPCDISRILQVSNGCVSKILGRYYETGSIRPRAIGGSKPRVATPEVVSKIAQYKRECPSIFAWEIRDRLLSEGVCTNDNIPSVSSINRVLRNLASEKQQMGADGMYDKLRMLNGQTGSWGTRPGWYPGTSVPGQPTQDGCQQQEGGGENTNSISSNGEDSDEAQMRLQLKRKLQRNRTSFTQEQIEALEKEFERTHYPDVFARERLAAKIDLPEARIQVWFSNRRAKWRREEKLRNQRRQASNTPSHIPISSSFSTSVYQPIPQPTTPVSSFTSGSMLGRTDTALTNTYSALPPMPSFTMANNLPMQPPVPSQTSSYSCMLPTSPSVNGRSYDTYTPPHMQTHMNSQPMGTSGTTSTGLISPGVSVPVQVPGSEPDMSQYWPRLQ
# Method in brief: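 Transient MRTU transfection of HepG2 → compound exposure 24 h → TriZol RNA, oligo(dT) RT → PCR, 6-FAM primer extension, HpaI cut → capillary electrophoresis; activity fitted both directions against DMSO.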
# [9] = ATG_PPRE_CIS: Attagene CIS-FACTORIAL HepG2 Assay for human Peroxisome Proliferator-activated Response Element (PPRE) (AID 2282958); conditions: HepG2 PPRE cis-element reporter, Attagene transcription factor profiling; actives raise or lower the signal
# Method in brief: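 Cells are first transfected transiently with the multiplexed reporter library, then dosed for 24 h. Total RNA is reverse-transcribed, amplified, fluorescently end-labeled and HpaI-cut before capillary electrophoresis; activity is fitted bidirectionally against DMSO controls.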
# [10] = ATG_SREBP_CIS: Attagene CIS-FACTORIAL HepG2 Assay for human Sterol Regulatory Element Binding (SREBP) (AID 2282962); conditions: HepG2 Attagene cis-factorial SREBP reporter, mRNA; actives raise or lower the signal
# Method in brief: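 Transfected HepG2 (cis-regulated reporter library, endogenous TFs) → compound 24 h → total RNA → oligo(dT) RT → reporter-specific PCR → FAM primer extension, HpaI cut → CE fluorescence. Fit bidirectional vs DMSO.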
Compound,outcome [1],AC50 [2],outcome [3],outcome [4],outcome [5],outcome [6],outcome [7],outcome [8],outcome [9],outcome [10],outcome [2],AC50 [4],AC50 [5],AC50 [9],AC50 [7],AC50 [10]
O=C1CCCN1C1CCCCC1,inactive,57.1 µM (active),inactive,inactive,inactive,inactive,inactive,,,,,,,,,
CC1=CP(=O)(c2ccccc2)CC1 (stereo not drawn),,27.6 µM (active),inactive,inactive,inactive,inactive,inactive,inactive,inactive,inactive,,,,,,
Fc1ccc(Br)cc1,inactive,,,inactive,inactive,inactive,inactive,,,inactive,inactive,,,,,
CCCCCCCOC(=O)c1ccc(O)cc1,inactive,,,,,inactive,inactive,,,inactive,inactive,33.4 µM (active),33.4 µM (active),,,
NC(=O)Nc1ccccc1,inactive,,,,inactive,,inactive,inactive,,inactive,inactive,,,,,
C=CC(=O)O[C@H]1C[C@@H]2CC[C@@]1(C)C2(C)C,inactive,1.52 µM (active),,inactive,,inactive,,,,inactive,,,160 µM (active),29.7 µM (active),141 µM (active),
CC(C)(C)NC(=O)[C@H]1CC[C@H]2[C@@H]3CC[C@H]4NC(=O)C=C[C@]4(C)[C@H]3CC[C@]12C,inactive,14.1 µM (active),inactive,inactive,inactive,inactive,inactive,,inactive,inactive,,,,,,
Cc1c[nH]c(=O)[nH]c1=O,,,inactive,inactive,inactive,inactive,inactive,inactive,inactive,inactive,inactive,,,,,
Cc1ccc2c(c1)CCCN2,,65.1 µM (active),inactive,inactive,inactive,inactive,inactive,inactive,inactive,inactive,,,,,,
CCCCCC1=CCCC1=O,inactive,27.4 µM (active),,inactive,inactive,inactive,inactive,,inactive,inactive,,,,,,
CCCCCCCC(=O)OCC(COC(=O)CCCCCCC)OC(=O)CCCCCCC,,,inactive,inactive,inactive,inactive,inactive,inactive,inactive,inactive,inactive,,,,,
[Cl][Sc]([Cl])[Cl],inactive,,,,inactive,inactive,inactive,,,inactive,inactive,,,,,
O=C(O)C1CCC(C(=O)O)CC1 (stereo not drawn),inactive,,,inactive,inactive,inactive,inactive,inactive,,,inactive,,,,,
C=CC(=O)NC(C)(C)C,inactive,26.9 µM (active),inactive,inactive,inactive,inactive,inactive,,,inactive,,,,,,
CCCCCCCCCCCCCC(=O)OC(C)C,,,inactive,inactive,inactive,inactive,inactive,inactive,inactive,inactive,inactive,,,,,
CCOC(=O)CC(=O)c1ccccc1,inactive,10.4 µM (active),inactive,inactive,inactive,inactive,inactive,,inactive,inactive,,,,,,
CCCCCCC=O,,,inactive,inactive,inactive,inactive,inactive,inactive,,inactive,inactive,,,81.6 µM (active),,
CC(C)[N+](C)(CCOC(=O)C1c2ccccc2Oc2ccccc21)C(C)C,,,inactive,inactive,inactive,inactive,inactive,inactive,,inactive,inactive,,,42.7 µM (active),,
CC12CCC(CC1)C(C)(C)O2,,,inactive,inactive,inactive,inactive,inactive,inactive,inactive,inactive,inactive,,,,,
CCCCCCCCCCCCCCCCCCOS(=O)(=O)O,,,inactive,inactive,inactive,inactive,,inactive,inactive,,inactive,,,,12.4 µM (active),52.7 µM (active)
COC(=O)c1ccc(C(=O)OC)c(C(=O)OC)c1,,,inactive,inactive,inactive,inactive,inactive,inactive,inactive,inactive,inactive,,,,,
COCC(=O)O,,,inactive,inactive,inactive,inactive,inactive,inactive,inactive,inactive,inactive,,,,,
CN(C)Cc1cc(CN(C)C)c(O)c(CN(C)C)c1,inactive,,,,inactive,inactive,inactive,inactive,,inactive,inactive,,,,,
Cc1cc(C)n(CO)n1,,,inactive,inactive,inactive,inactive,inactive,inactive,inactive,inactive,inactive,,,,,
CCN1CCCC1=O,inactive,,inactive,inactive,inactive,inactive,inactive,,,inactive,inactive,,,,,
CO[Si](CCCS)(OC)OC,,,inactive,inactive,inactive,inactive,inactive,inactive,inactive,inactive,inactive,,,,,
O=C(O[C@@H]1Cc2c(O)cc(O)cc2O[C@@H]1c1cc(O)c(O)c(O)c1)c1cc(O)c(O)c(O)c1,inactive,,,inactive,inactive,inactive,inactive,inactive,,,inactive,,,,,
CCOC(=O)OC(=O)OCC,inactive,,,inactive,inactive,inactive,inactive,,inactive,,inactive,,,,,
